Holding throughout (test): DAPPL (digital affinity profiling via proximity ligation, sequencing); 10 mM Tris-HCl pH 7.5, 50 mM NaCl, 1 mM DTT, 4% glycerol, room temperature, 30 min; GST-TFs on glutathione beads, 16-mer random dsDNA library, 0.1% formaldehyde crosslink after washing; high values mean tight binding
The target in one experiment is T1, FEV (Homo sapiens, UniProt Q99581 1-238).
T1 sequence: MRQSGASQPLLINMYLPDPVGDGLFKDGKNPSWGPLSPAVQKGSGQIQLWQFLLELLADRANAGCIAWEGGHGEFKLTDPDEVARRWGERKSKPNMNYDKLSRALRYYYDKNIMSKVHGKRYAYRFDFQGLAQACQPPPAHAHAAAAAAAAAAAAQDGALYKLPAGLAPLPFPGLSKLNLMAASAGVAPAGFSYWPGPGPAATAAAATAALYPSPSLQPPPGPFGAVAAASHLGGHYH
To be noted: protein: recombinant; tags: N-terminal GST; dsDNA, one strand shown. The method in brief:
(§1)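 Binding signal is defined as a hexamer's read frequency for one factor over its frequency for the tag-only sample. To obtain reads, GST-fused human transcription factors were expressed in yeast, captured on glutathione beads, barcoded with DNA and pooled with that sample. Pools met 200 nmole of a 16-mer random double-stranded DNA library in Tris/NaCl/DTT/glycerol buffer for 30 min at room temperature before washing, 0.1% formaldehyde crosslinking, proximity ligation (BsaI/T4 ligase, 1 h, 37 °C), PCR and Illumina NextSeq500 sequencing.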

Another experiment addresses ETV5 (Homo sapiens, UniProt P41161 1-510). As to conditions: protein: recombinant; tags: N-terminal GST; dsDNA, one strand shown. The gist of the method: as §1
The target of another experiment is HSF1 (Homo sapiens, UniProt Q00613 1-529). As to conditions: protein: recombinant; tags: N-terminal GST; chain copies: 3; dsDNA, one strand shown. The method in brief: as §1
HSF1, sequence (Q00613 whole entry): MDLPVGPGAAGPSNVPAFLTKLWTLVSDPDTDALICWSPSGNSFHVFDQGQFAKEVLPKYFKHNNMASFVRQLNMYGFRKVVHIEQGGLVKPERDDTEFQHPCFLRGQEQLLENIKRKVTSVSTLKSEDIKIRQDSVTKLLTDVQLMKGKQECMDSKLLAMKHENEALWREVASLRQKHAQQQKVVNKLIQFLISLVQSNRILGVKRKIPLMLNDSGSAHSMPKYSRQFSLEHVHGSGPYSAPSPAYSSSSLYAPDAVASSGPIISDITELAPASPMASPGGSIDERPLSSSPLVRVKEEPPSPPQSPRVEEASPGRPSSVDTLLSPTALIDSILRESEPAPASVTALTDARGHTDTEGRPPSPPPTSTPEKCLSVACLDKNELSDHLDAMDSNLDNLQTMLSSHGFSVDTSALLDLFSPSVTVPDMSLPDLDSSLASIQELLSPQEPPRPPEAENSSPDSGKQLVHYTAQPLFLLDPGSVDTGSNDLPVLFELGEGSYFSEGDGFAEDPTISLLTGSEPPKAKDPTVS
A further experiment addresses T2, SPIC (Homo sapiens, UniProt Q8N5J4 1-248).
T2 sequence: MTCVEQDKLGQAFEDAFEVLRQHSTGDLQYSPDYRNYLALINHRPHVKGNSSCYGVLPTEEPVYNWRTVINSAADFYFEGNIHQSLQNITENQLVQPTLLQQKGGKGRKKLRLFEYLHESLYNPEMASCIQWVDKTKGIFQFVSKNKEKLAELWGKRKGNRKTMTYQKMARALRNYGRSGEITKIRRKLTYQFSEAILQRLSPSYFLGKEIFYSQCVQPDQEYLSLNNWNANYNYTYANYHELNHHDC
To be noted: protein: recombinant; tags: N-terminal GST; dsDNA, one strand shown. The method in brief: as §1

A further experiment has as its target ELF4 (Homo sapiens, UniProt Q99607 1-663). As to conditions: protein: recombinant; tags: N-terminal GST; dsDNA, one strand shown. The gist of the method: as §1
Another experiment concerns the target T3, ELK4 (Homo sapiens, UniProt P28324-2 1-405).
T3 sequence: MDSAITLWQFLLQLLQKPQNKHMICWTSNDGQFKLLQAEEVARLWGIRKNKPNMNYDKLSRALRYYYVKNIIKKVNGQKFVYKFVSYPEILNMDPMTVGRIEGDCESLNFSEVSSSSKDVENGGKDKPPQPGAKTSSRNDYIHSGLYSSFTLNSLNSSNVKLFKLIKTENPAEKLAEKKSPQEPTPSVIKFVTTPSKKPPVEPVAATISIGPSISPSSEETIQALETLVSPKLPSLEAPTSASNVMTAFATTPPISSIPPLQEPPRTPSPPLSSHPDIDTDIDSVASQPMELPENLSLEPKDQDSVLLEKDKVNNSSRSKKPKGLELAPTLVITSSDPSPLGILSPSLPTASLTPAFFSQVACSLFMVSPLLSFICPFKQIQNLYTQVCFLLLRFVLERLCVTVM
As to conditions: protein: recombinant; tags: N-terminal GST; dsDNA, one strand shown. The method in brief: as §1

A further experiment concerns the target T4, ETV2 (Homo sapiens, UniProt O00321 1-342).
T4 sequence: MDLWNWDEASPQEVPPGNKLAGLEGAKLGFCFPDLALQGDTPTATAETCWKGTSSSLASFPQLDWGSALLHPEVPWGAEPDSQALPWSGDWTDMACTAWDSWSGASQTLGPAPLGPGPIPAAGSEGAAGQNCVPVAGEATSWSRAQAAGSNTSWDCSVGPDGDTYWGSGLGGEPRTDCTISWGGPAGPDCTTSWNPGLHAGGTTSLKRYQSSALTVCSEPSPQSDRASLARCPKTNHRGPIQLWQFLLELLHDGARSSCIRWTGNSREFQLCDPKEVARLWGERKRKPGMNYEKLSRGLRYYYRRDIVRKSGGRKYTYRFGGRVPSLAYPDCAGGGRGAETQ
To be noted: protein: recombinant; tags: N-terminal GST; dsDNA, one strand shown. The method in brief: as §1

In another experiment the target is T5, ELF3 (Homo sapiens, UniProt P78545 1-371).
T5 sequence: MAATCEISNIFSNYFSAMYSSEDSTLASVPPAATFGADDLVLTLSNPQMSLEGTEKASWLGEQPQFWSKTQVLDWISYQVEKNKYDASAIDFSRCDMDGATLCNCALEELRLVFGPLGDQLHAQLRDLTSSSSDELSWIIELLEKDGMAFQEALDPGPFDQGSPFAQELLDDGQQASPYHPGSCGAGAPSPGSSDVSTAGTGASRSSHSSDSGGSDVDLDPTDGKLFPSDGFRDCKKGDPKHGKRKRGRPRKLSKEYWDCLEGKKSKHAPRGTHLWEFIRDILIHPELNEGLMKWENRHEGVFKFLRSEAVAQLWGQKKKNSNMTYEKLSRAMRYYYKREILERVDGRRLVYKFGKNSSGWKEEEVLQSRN
To be noted: protein: recombinant; tags: N-terminal GST; dsDNA, one strand shown. The gist of the method:
as §1

The target in a further experiment is CRX (Homo sapiens, UniProt O43186 1-299). As to conditions: protein: recombinant; tags: N-terminal GST; dsDNA, one strand shown. The gist of the method: as §1
CRX, sequence (O43186 whole entry): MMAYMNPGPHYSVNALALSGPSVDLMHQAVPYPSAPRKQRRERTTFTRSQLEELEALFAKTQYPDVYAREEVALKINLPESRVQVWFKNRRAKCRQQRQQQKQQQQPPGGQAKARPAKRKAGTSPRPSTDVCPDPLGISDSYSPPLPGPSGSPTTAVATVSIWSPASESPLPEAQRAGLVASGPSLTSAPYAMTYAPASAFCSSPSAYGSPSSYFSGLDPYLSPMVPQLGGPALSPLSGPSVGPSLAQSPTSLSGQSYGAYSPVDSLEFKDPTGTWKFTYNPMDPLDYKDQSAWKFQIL
The target of a further experiment is ETV1 (Homo sapiens, UniProt P50549 1-477). As to conditions: protein: recombinant; tags: N-terminal GST; dsDNA, one strand shown. The gist of the method: as §1
ETV1, sequence (P50549 whole entry): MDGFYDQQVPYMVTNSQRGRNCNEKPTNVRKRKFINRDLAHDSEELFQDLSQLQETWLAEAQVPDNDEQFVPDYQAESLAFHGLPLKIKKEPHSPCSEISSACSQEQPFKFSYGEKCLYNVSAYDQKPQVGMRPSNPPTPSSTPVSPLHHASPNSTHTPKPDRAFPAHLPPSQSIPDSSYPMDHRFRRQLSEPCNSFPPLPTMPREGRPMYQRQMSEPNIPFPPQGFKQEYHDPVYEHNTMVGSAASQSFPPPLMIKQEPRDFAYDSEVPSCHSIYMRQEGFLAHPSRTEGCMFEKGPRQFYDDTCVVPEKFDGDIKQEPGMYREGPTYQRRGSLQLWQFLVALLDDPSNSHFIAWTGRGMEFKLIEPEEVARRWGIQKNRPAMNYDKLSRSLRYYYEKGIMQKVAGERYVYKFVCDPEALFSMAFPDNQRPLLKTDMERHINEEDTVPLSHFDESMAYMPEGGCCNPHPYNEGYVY
The next experiment concerns the target T6, ERF (Homo sapiens, UniProt P50548 1-548).
T6 sequence: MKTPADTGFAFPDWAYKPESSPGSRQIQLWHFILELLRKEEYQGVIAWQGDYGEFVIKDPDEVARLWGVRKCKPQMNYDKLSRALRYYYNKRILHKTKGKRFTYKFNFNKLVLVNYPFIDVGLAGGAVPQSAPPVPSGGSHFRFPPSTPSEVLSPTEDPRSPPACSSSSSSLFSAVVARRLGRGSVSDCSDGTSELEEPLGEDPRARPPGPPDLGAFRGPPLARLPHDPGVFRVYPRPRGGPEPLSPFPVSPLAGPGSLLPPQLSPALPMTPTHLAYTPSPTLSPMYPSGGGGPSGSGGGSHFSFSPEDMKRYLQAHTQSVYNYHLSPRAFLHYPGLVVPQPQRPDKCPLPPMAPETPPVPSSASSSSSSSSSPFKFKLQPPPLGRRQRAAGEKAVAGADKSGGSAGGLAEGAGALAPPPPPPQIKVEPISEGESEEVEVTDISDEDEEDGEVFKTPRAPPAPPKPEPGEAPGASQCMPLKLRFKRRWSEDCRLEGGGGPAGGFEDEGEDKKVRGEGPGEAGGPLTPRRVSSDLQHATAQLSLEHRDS
To be noted: protein: recombinant; tags: N-terminal GST; dsDNA, one strand shown. The method in brief:
as §1

The target of another experiment is T7, ETV3L (Homo sapiens, UniProt Q6ZN32 1-361).
T7 sequence: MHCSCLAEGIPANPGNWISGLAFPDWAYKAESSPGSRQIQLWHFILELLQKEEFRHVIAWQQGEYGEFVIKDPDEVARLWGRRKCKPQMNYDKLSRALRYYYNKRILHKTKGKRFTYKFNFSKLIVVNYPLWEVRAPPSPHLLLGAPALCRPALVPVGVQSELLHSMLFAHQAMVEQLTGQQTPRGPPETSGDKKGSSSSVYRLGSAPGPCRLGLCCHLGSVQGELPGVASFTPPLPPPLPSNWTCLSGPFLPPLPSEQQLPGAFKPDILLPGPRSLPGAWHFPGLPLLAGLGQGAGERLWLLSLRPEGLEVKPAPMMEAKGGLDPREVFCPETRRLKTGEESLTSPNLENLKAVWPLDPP
To be noted: protein: recombinant; tags: N-terminal GST; dsDNA, one strand shown. The method in brief:
as §1

The next experiment concerns the target T8, ETS2 (Homo sapiens, UniProt P15036 1-469).
T8 sequence: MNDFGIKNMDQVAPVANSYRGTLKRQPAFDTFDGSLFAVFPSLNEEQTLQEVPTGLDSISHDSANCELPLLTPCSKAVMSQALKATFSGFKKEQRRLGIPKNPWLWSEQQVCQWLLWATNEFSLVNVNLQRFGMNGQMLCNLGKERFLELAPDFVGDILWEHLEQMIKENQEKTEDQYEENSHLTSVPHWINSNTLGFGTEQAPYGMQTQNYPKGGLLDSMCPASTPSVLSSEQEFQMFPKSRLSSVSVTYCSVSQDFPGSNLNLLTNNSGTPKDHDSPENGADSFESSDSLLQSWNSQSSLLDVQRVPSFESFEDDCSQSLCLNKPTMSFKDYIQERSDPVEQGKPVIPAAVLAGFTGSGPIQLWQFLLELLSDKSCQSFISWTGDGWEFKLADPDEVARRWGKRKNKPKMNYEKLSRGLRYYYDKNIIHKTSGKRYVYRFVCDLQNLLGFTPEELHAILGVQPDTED
To be noted: protein: recombinant; tags: N-terminal GST; dsDNA, one strand shown. The gist of the method: as §1

The next experiment deals with T9, SPDEF (Homo sapiens, UniProt O95238 1-335).
T9 sequence: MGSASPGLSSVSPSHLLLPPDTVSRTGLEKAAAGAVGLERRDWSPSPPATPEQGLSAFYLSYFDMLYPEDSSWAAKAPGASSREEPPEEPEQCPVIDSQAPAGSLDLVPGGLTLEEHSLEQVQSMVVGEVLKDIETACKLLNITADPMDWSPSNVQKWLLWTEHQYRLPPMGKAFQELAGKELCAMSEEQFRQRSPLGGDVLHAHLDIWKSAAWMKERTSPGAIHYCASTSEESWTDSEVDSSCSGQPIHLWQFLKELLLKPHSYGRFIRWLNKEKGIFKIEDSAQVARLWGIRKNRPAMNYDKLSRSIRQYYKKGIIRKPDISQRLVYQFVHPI
To be noted: protein: recombinant; tags: N-terminal GST; dsDNA, one strand shown. The gist of the method:
as §1

In another experiment the target is T10, ETV7 (Homo sapiens, UniProt Q9Y603 1-341).
T10 sequence: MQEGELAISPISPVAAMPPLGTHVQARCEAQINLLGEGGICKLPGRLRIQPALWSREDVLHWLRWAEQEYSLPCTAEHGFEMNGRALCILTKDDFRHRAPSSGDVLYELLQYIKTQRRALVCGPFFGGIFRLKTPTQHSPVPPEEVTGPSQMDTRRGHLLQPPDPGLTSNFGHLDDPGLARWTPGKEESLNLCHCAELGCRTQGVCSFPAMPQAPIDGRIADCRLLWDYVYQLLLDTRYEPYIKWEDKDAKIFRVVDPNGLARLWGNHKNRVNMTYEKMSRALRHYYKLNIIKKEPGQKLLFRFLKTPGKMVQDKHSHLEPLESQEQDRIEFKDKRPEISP
As to conditions: protein: recombinant; tags: N-terminal GST; dsDNA, one strand shown. The gist of the method:
as §1

In the next experiment the target is T11, ELF5 (Homo sapiens, UniProt Q9UKW6-2 1-255).
T11 sequence: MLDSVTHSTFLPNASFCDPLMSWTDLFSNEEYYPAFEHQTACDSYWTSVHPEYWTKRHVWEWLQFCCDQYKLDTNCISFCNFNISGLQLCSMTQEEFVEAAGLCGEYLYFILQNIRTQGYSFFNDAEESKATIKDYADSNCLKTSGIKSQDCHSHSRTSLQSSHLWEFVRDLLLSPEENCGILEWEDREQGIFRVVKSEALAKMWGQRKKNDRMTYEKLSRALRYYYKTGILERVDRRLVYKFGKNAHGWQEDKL
To be noted: protein: recombinant; tags: N-terminal GST; dsDNA, one strand shown. The method in brief:
as §1

For a further experiment, the target named is T12, ETV3 (Homo sapiens, UniProt P41162-2 1-143).
T12 sequence: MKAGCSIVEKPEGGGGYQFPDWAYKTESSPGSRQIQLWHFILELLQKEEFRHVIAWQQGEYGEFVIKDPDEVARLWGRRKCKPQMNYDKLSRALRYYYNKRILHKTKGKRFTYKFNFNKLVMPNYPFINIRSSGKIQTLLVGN
As to conditions: protein: recombinant; tags: N-terminal GST; dsDNA, one strand shown. The gist of the method:
as §1

The next experiment deals with ETV6 (Homo sapiens, UniProt P41212 1-452). To be noted: protein: recombinant; tags: N-terminal GST; dsDNA, one strand shown. The gist of the method: as §1
ETV6, sequence (P41212 whole entry): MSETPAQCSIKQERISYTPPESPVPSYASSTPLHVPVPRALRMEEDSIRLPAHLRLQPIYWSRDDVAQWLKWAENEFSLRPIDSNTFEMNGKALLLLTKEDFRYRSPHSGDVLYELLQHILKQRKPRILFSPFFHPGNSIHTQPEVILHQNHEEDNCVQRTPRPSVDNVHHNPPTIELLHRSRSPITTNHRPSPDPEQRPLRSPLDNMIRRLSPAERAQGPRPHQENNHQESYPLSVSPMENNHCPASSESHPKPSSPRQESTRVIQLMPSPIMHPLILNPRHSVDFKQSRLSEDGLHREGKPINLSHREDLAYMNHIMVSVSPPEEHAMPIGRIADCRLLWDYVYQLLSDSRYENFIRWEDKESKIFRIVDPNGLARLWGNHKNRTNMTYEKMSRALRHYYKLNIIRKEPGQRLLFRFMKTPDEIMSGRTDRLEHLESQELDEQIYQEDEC

The results in this text go back to article PMC7862700, “An all-to-all approach to the identification of sequence-specific readers for epigenetic DNA modifications on cytosine”.

ETV5, sequence (P41161 whole entry): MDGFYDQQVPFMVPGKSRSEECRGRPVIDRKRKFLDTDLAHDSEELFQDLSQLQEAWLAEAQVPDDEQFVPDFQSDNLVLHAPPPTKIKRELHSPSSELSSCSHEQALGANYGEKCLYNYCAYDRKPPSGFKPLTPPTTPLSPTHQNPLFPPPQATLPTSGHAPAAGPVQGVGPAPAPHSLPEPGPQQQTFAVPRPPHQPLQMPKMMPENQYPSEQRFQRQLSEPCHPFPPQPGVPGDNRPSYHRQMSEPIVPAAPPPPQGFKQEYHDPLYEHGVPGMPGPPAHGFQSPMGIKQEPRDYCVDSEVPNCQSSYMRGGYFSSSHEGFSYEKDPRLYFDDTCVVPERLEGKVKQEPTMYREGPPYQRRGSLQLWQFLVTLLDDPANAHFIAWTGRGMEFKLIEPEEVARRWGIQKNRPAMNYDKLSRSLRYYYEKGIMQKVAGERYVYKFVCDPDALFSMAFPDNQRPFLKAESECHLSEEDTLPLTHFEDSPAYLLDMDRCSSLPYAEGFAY
ELF4, sequence (Q99607 whole entry): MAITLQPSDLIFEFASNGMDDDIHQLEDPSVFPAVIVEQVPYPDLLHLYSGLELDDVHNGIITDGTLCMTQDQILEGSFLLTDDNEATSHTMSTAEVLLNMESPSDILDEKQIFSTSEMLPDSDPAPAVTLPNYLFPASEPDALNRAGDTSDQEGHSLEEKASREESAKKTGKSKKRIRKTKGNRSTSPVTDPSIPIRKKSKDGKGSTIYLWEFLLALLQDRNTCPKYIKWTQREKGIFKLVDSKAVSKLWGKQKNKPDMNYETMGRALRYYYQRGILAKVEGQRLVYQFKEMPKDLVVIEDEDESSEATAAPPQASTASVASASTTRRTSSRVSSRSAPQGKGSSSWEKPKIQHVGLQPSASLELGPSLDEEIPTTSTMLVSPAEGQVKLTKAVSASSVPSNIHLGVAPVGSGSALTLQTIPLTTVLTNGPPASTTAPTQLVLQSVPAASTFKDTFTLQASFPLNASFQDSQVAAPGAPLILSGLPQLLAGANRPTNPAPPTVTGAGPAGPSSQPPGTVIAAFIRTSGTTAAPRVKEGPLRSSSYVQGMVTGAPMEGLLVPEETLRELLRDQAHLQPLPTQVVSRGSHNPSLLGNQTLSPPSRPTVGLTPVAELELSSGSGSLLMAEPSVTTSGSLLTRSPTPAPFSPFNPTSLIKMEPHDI

On to CTCTTG, for which the binding signal is 1.34 fold enrichment (6-mer frequency, TF over GST control) with FEV; 1.41 fold enrichment (6-mer frequency, TF over GST control) with ETV5; 1.24 fold enrichment (6-mer frequency, TF over GST control) with HSF1; 1.35 fold enrichment (6-mer frequency, TF over GST control) with SPIC; 1.42 fold enrichment (6-mer frequency, TF over GST control) with ELF4; 1.52 fold enrichment (6-mer frequency, TF over GST control) with ELK4. For the same sequence, the binding signal was 1.36 fold enrichment (6-mer frequency, TF over GST control) with ETV2; 1.22 fold enrichment (6-mer frequency, TF over GST control) in the experiment with ELF3; 1.21 fold enrichment (6-mer frequency, TF over GST control) with CRX; 1.41 fold enrichment (6-mer frequency, TF over GST control) with ETV1; 1.53 fold enrichment (6-mer frequency, TF over GST control) with ERF; 1.42 fold enrichment (6-mer frequency, TF over GST control) with ETV3L. Moreover, the binding signal with ETS2 was 1.23 fold enrichment (6-mer frequency, TF over GST control); with SPDEF, 1.26 fold enrichment (6-mer frequency, TF over GST control); with ETV7, 1.27 fold enrichment (6-mer frequency, TF over GST control); in the experiment with ELF5, 1.43 fold enrichment (6-mer frequency, TF over GST control); in the experiment with ETV3 it was 1.35 fold enrichment (6-mer frequency, TF over GST control); in the experiment with ETV6, 1.2 fold enrichment (6-mer frequency, TF over GST control).
